About 1,700 (74%) of roughly 2,300 compounds were called active. The rule behind the calls is not given here. The set was probably picked from earlier hits. The list shows a part of the results. Results with a measured potency or affinity are listed apart.
Assay: Mycobacterium tuberculosis H37Rv growth inhibition, no glycerol, confirmatory dose response (AID 449764);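 note: growth read after 7 days of incubation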
Details: series mostly up to 100 µM

| Compound | outcome |
| --- | --- |
| Nn1c(SCc2ccccc2)nc2ccccc21 | inactive |
| COc1ccc(-c2oc3ncnc(NCCCN4CCOCC4)c3c2-c2ccc(OC)cc2)cc1 | inactive |
| O=c1[nH][nH]cc1C=Nc1ccc(Oc2ccccc2)cc1 | inactive |
| COc1ccc(NC(=O)C2C3C=CC(O3)C2C(=O)NCc2cccnc2)cc1 (configuration not stated) | inactive |
| CC1CN(C(=S)SCC(=O)c2ccc([N+](=O)[O-])cc2)CC(C)O1 (configuration not stated) | inactive |
| N#CC(c1cccc(Cl)c1)c1ccc2c(C(F)(F)F)cc(C(F)(F)F)nc2n1 (configuration not stated) | inactive |
| CCc1n[nH]c(=S)n1/N=C/c1ccc(-c2ccc(Br)cc2)o1 | inactive |
| CCCCOC(=O)c1ccc(NC(=S)NC(=O)c2c(Br)c(C)nn2C)cc1 | inactive |
| CCn1c(SCC(=O)N(C)CCC#N)nc2cc(S(=O)(=O)N3CCOCC3)ccc21 | inactive |
| COC(=O)C1=C(C)NC(=O)/C1=C\c1cc(C)n(-c2cccc(C)c2)c1C | inactive |
| O=C(c1ccc(C#Cc2ccccc2)o1)N1CCN(c2ccccn2)CC1 | inactive |
| O=C(O)Cc1cnc[nH]1 | inactive |
| Cc1cc(/C=C/C(=O)O)c(C)n1-c1ccc(Cl)cc1 | inactive |
| O=C(CCN1C(=O)C2C3C=CC(C3)C2C1=O)Oc1ccc2ccccc2c1 (configuration not stated) | inactive |
| Cc1cc(C2=NNC(=NC3CCCCC3)SC2)c(C)n1-c1c(C)n(C)n(-c2ccccc2)c1=O | inactive |
| COC(=O)c1cccc(OC(N)=O)c1 | inactive |
| CCOc1ccc(-n2c(O)c(/C=N/Nc3nnc(C)c(=O)[nH]3)c3ccccc3c2=O)cc1 | inactive |
| CN(C)S(=O)(=O)c1cccc(NC(=O)CCc2nc3sc4c(c3c(=O)[nH]2)CCCC4)c1 | inactive |
| COc1cccc(NC(=O)Nc2nc(SC(C)(C)C)ns2)c1 | inactive |
| Nc1ccc(-c2nc3ccc(-c4nc5ccccc5o4)cc3[nH]2)cc1 | inactive |
| CC(C)(C)c1nc(SCC(=O)Nc2nc3c(s2)CCCC3)c2ccccc2n1 | inactive |
| O=C(Nc1cc(Oc2ccccc2)cc([N+](=O)[O-])c1)C12CC3CC(C1)CC(n1cnc(Cl)n1)(C3)C2 | inactive |
| C/C(=N\NC(=O)c1cc2c(s1)CCC(C)C2)c1ccncc1 (configuration not stated) | inactive |

| Compound | outcome |
| --- | --- |
| CCC1(c2ccccc2)NC(=O)N(CC(=O)Nc2ccc(S(=O)(=O)NC3=NCCCCC3)cc2)C1=O (configuration not stated) | inactive |
| Nc1cc(C(=O)OCC(=O)NNC(=O)c2cccs2)ccc1Cl | inactive |
| CSc1ccc(CNC(=O)C2Cc3cc(S(=O)(=O)N4CCCCC4)ccc3N2C(C)=O)cc1 (configuration not stated) | inactive |
| Nc1ncc2[nH]cnc2n1 | inactive |
| O=C(COc1cc(O)c2c(=O)c3ccccc3oc2c1)OCc1ccccc1 | inactive |
| CCCc1ccc(OCc2ccccc2)c2c(=O)cc(C(=O)OCC)oc12 | inactive |
| Cc1ccc(NC(=O)C2CCN(S(=O)(=O)c3ccc4c(c3)NC(=O)C(C)S4)CC2)c(Cl)c1 (configuration not stated) | inactive |
| O=C(c1cc([N+](=O)[O-])ccc1N1CCOCC1)N1CCN(S(=O)(=O)c2cc(Cl)ccc2Cl)CC1 | inactive |
| COc1ccc2c(C)nc(Nc3nc(C)c(C)c(=O)[nH]3)nc2c1 | inactive |
| COc1ccc(Oc2ccc(N/C=C/C(=O)C(C)(C)C)cc2)cc1 | inactive |
| COc1ccc(N/C=C/c2nc(SC)nnc2C)cc1 | inactive |
| CCCOc1ccc(C(=O)c2nc3c(n2O)CCCCC3)cc1 | inactive |
| CCCc1ncc(CN2CCCC(C(=O)Nc3ccc(-c4cccc(OC)c4)cc3)C2)cn1 (configuration not stated) | inactive |
| N/C(=N\OC(=O)CCC1CCCC1)c1cccc([N+](=O)[O-])c1 | inactive |
| Cc1ccccc1C(=O)Nc1ccc(N(C)C)c2ccccc12 | inactive |
| O=C(N/N=C/c1ccc(Br)s1)c1cccs1 | inactive |
| CCn1nnc(-c2ccc(N)cc2)n1 | inactive |
| COc1ccc(N2CN=C3SCC(=O)N3C2)cc1 | inactive |
| COc1ccc(C(C(O)C(=O)c2c[nH]c3ccccc23)N2CCN(c3ccc(OC)cc3)CC2)cc1 (configuration not stated) | inactive |
| CCOc1ccc(NC(=S)NC23CN4CN(CN(C4)C2)C3)cc1 | inactive |
| CCOC(=O)c1ccc(OC(=O)CCCCCN=C(N)N)cc1 | inactive |
| COc1ccccc1C(=O)NC(=Nc1nc2ccccc2o1)NC(=O)c1ccccc1OC | inactive |
| O=C(CN1CCN(c2ccc(F)cc2)CC1)N1CCC(Cc2ccccc2)CC1 | inactive |

| Compound | outcome |
| --- | --- |
| CC(=Nc1ccc(C)c(C)c1)C1=C(O)CSC1=O | inactive |
| CCOc1ccc(S(=O)(=O)N2CCN(C(=O)c3cc4c(s3)CCCC4)CC2)cc1 | inactive |
| COc1ccc(-c2ccc(=O)n(Cc3c(F)cccc3Cl)n2)cc1 | inactive |
| COc1ccc(NC(NC(=O)c2ccc(OC)cc2)C(Cl)(Cl)Cl)cc1 (configuration not stated) | inactive |
| Cc1nc2ccc(NC(=O)N(C(C)C)C(C)C)cc2s1 | inactive |
| CCOc1[nH]n(-c2ccccc2)c(=O)c1C=Nc1ccc(OC)cc1 | inactive |
| O=C(Sc1nnc(-c2ccccc2)o1)N1c2ccccc2Sc2ccccc21 | inactive |
| O=C(CCN1C(=O)C2CCCCC2C1=O)Nc1nc(-c2ccc(F)c(F)c2)cs1 (configuration not stated) | inactive |
| COc1ccc(OCc2nnc3n2N=C(c2ccccc2)C(CC(=O)O)S3)cc1 (configuration not stated) | inactive |
| COc1ccc(NC(=O)c2ccc(Cl)c(S(=O)(=O)N3CCc4ccccc4C3)c2)cn1 | inactive |
| CCOc1ccc(N(C(=O)/C=C/C(=O)Nc2cc(C)on2)C(C(=O)NC2CCCC2)c2ccccc2C)cc1 (configuration not stated) | inactive |
| CC(C)Cn1[nH]c2c3c(ccc2c1=O)C(=O)c1ccccc1C3=O | inactive |
| Cc1ccc(C(=O)Nc2cccc(C(F)(F)F)c2)cc1Nc1ncnc2nc[nH]c12 | inactive |
| Cc1ccc(Cl)cc1N1CCN(Cc2nc3ccsc3c(=O)[nH]2)CC1 | inactive |
| COc1ccc(-c2cc3ccccc3oc2=O)cc1NC(=O)c1ccc([N+](=O)[O-])o1 | inactive |
| COc1ccc(N2CCN(c3ccnc4cc(Cl)ccc34)CC2)cc1 | inactive |
| Fc1ccc(N/N=C2/CC(c3ccccc3)Oc3ccccc32)c(F)c1 (configuration not stated) | inactive |
| Oc1ccc2cc(Br)ccc2c1CN1CCCC1 | inactive |
| COc1ccc(-c2nc3ccccn3c2CN2CCN(c3ccccc3F)CC2)cc1 | inactive |
| CCOC(=O)C(=NC1CCS(=O)(=O)C1)NNc1ccc(Br)cc1 (configuration not stated) | inactive |
| CCOc1ccc(NC(C)c2cc(Cl)ccc2O)cc1 (configuration not stated) | inactive |

From PubChem BioAssay AID449764 (Southern Research Specialized Biocontainment Screening …, 2010)
